PubChem BioAssay AID1159580 (chemical genetic matrix, 2015)
Where “and” joins values, the source holds several entries; their conditions need not be identical. Identical values can stand only once. The campaign covered roughly 5,500 compounds. About 2,000 (36%) were called active. Another 18% or so got no clear call; they are omitted. No stated cut-off is given here; in the data, active means normalized growth mostly below about 0.91 (no sharp cut-off); inconclusive means no clear call, values can overlap the other calls; inactive means mostly above about 0.92. The list shows a part of the results.

Test: chemical genetic growth profiling, strain panel (AID 1159580);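 further: tested at 20 µM; growth read once vehicle control cultures reached saturation at 30 °C; 1 = growth at the plate median or of vehicle wells; lower values mean less growth of the strain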
Details: S. cerevisiae deletion strains, growth OD

Measured: normalized growth

COc1ccc2c(=O)c(-c3cc4c(cc3OC)OCO4)coc2c1
inactive: locus YAL021C, strain ccr4, hits give low values 1 | locus YAL026C, strain drs2, hits give low values 1.01 | locus YAL030W, strain snc1, hits give low values 1 | locus YBL061C, strain skt5, hits give low values 1.01 | locus YBR009C, strain hhf1, hits give low values 1 | locus YBR021W, strain FUR4, hits give low values 0.907 | locus YBR023C, strain chs3, hits give low values 1.01 | locus YBR171W, strain sec66, hits give low values 1.01 | locus YBR229C, strain ROT2, hits give low values 1 | locus YBR231C, strain swc5, hits give low values 1.01 | locus YBR279W, strain paf1, hits give low values 1.02 | locus YCL011C, strain gbp2, hits give low values 1.01 | locus YCL016C, strain dcc1, hits give low values 1.01 | locus YCL029C, strain bik1, hits give low values 1 | locus YCL061C, strain MRC1, hits give low values 1.01 | locus YCL069W, strain vba3, hits give low values 1 | locus YCR088W, strain abp1, hits give low values 1.01 | locus YDL005C, strain med2, hits give low values 1.01 | locus YDL035C, strain GPR1, hits give low values 1 | locus YDL040C, strain nat1, hits give low values 1.01 | locus YDL074C, strain BRE1, hits give low values 1.04 | locus YDL101C, strain DUN1, hits give low values 1.05 | locus YDL185W, strain tfp1, hits give low values 1.02 | locus YDL192W, strain arf1, hits give low values 1.01 | locus YDR001C, strain nth1, hits give low values 1.01 | locus YDR069C, strain doa4, hits give low values 1.02 | locus YDR101C, strain arx1, hits give low values 0.997 | locus YDR137W, strain rgp1, hits give low values 0.971 | locus YDR159W, strain sac3, hits give low values 1.03 | locus YDR162C, strain NBP2, hits give low values 1.03 | locus YDR195W, strain ref2 1.03 | locus YDR297W, strain sur2, hits give low values 1.01 | locus YDR318W, strain mcm21, hits give low values 1 | locus YDR334W, strain swr1, hits give low values 1.03 | locus YDR335W, strain msn5, hits give low values 1.01 | locus YDR388W, hits give low values 0.997 | locus YDR392W, strain spt3, hits give low values 1.02 | locus YDR502C, strain sam2, hits give low values 1.02 | locus YEL003W, strain gim4, hits give low values 1.01 | locus YEL037C, strain rad23, hits give low values 1.01 | locus YEL061C, strain CIN8 (second series), hits give low values 1.01 | locus YER015W, strain faa2, hits give low values 1.01 | locus YER016W, strain bim1, hits give low values 1.01 | locus YER110C, hits give low values 1.01 | locus YER111C, strain swi4, hits give low values 1.01 | locus YER155C, strain BEM2 (second series), hits give low values 1 | locus YER155C, strain BEM2, hits give low values 1 | locus YER167W, strain BCK2, hits give low values 1.02 | locus YFR010W, strain ubp6, hits give low values 1.02 | locus YGL078C, strain dbp3, hits give low values 1 | locus YGL086W, strain mad1, hits give low values 0.993 | locus YGL167C, strain pmr1, hits give low values 1.01 | locus YGL173C, strain kem1, hits give low values 1 | locus YGL227W, strain vid30, hits give low values 1.01 | locus YGL240W, strain doc1, hits give low values 1 | locus YGL248W, strain PDE1, hits give low values 1.02 | locus YGL253W, strain hxk2, hits give low values 1.01 | locus YGR135W, strain pre9, hits give low values 1 | locus YGR252W, strain gcn5, hits give low values 0.907 | locus YHR013C, strain ard1, hits give low values 1.03 | locus YHR027C, strain rpn1, hits give low values 1.02 | locus YHR030C, strain SLT2, hits give low values 0.98 | locus YHR079C, strain IRE1 (second series), hits give low values 1.03 | locus YHR079C, strain IRE1, hits give low values 0.982 | locus YHR094C, strain hxt1, hits give low values 1.02 | locus YHR129C, strain ARP1, hits give low values 1.03 | locus YHR142W, strain chs7, hits give low values 0.987 | locus YHR200W, strain rpn10, hits give low values 1.03 | locus YIL066C, strain RNR3, hits give low values 1.02 | locus YIL073C, strain SPO22, hits give low values 1.07 | locus YIL125W, strain kgd1, hits give low values 1 | locus YIR030C, strain dcg1, hits give low values 1.02 | locus YJL092W, strain hpr5, hits give low values 1.02 | locus YJL095W, strain BCK1 (second series), hits give low values 1.01 | locus YJL095W, strain BCK1, hits give low values 1.01 and 0.987 | locus YJL115W, strain asf1, hits give low values 1.02 | locus YJL129C, strain trk1, hits give low values 0.996 | locus YJL134W, strain LCB3, hits give low values 1.02 | locus YJL154C, strain vps35, hits give low values 1 | locus YJL164C, strain tpk1, hits give low values 1.02 | locus YJL166W, strain qcr8, hits give low values 1 | locus YJL168C, strain set2, hits give low values 1.02 | locus YJL187C, strain SWE1 (second series), hits give low values 1.03 | locus YJL187C, strain SWE1, hits give low values 1 | locus YJR066W, strain TOR1, hits give low values 0.927 | locus YKL009W, strain mrt4, hits give low values 0.952 | locus YKL068W, hits give low values 1.03 | locus YKL085W, strain MDH1 (second series), hits give low values 1.02 | locus YKL085W, strain MDH1, hits give low values 1.02 | locus YKL160W, strain elf1, hits give low values 1.01 | locus YKL190W, strain CNB1, hits give low values 1.04 | locus YKR001C, strain vps1, hits give low values 1.01 | locus YKR026C, strain gcn3, hits give low values 1.01 | locus YKR091W, strain srl3, hits give low values 1.01 | locus YLL001W, strain dnm1, hits give low values 1.01 | locus YLL026W, hits give low values 1.01 | locus YLL041C, strain sdh2, hits give low values 1.01 | locus YLR027C, strain aat2, hits give low values 1 | locus YLR039C, strain RIC1, hits give low values 1.13 | locus YLR058C, strain SHM2, hits give low values 1.02 | locus YLR102C, strain apc9, hits give low values 1.01 | locus YLR113W, strain HOG1, hits give low values 1.01 | locus YLR221C, strain rsa3, hits give low values 1 | locus YLR258W, strain gsy2, hits give low values 1 | locus YLR262C, strain YPT6 (second series), hits give low values 1.01 | locus YLR262C, strain YPT6, hits give low values 1.06 | locus YLR268W, strain sec22, hits give low values 0.972 | locus YLR320W, strain mms22, hits give low values 1.02 | locus YLR330W, strain CHS5, hits give low values 1.02 | locus YLR342W, strain FKS1 (second series), hits give low values 0.997 | locus YLR342W, strain FKS1, hits give low values 1.01 | locus YLR357W, strain rsc2, hits give low values 1.1 | locus YLR370C, strain arc18, hits give low values 1.01 | locus YLR371W, strain rom2, hits give low values 1.04 | locus YLR384C, strain iki3, hits give low values 0.998 | locus YLR418C, strain cdc73, hits give low values 1.05 | locus YML016C, strain PPZ1, hits give low values 1.02 | locus YML032C, strain rad52, hits give low values 0.98 | locus YML120C, strain ndi1, hits give low values 1.02 | locus YML124C, strain tub3, hits give low values 1.03 | locus YMR058W, strain fet3, hits give low values 1.02 | locus YMR078C, strain ctf18, hits give low values 1.02 | locus YMR125W, strain sto1, hits give low values 1.04 | locus YMR129W, hits give low values 1.01 | locus YMR205C, strain PFK2, hits give low values 1.01 | locus YMR223W, strain ubp8, hits give low values 1.01 | locus YMR231W, strain pep5, hits give low values 1.01 | locus YMR307W, strain GAS1, hits give low values 0.979 | locus YNL067W, strain RPL9B, hits give low values 1.03 | locus YNL071W, strain lat1, hits give low values 1 | locus YNL153C, strain GIM3, hits give low values 1.04 | locus YNL183C, strain NPR1, hits give low values 0.944 | locus YNL209W, strain ssb2, hits give low values 1.01 | locus YNL233W, strain BNI4, hits give low values 1.03 | locus YNL248C, strain rpa49, hits give low values 1.02 | locus YNL250W, strain rad50, hits give low values 1.06 | locus YNL271C, strain bni1, hits give low values 1.02 | locus YNL298W, strain CLA4, hits give low values 0.969 | locus YNL307C, strain MCK1, hits give low values 0.97 | locus YNL322C, strain KRE1 (second series), hits give low values 1.01 | locus YNL322C, strain KRE1, hits give low values 1.02 | locus YNR049C, strain mso1, hits give low values 1.01 | locus YNR052C, strain pop2, hits give low values 1.02 | locus YOL012C, strain htz1 1.12 | locus YOL147C, strain pex11, hits give low values 1 | locus YOR001W, strain rrp6, hits give low values 1 | locus YOR061W, strain CKA2, hits give low values 1.02 | locus YOR069W, strain VPS5, hits give low values 1.02 | locus YOR070C, strain gyp1, hits give low values 1 | locus YOR080W, strain dia2, hits give low values 1.01 | locus YOR083W, strain WHI5, hits give low values 0.999 | locus YOR106W, strain vam3, hits give low values 1 | locus YOR136W, strain idh2, hits give low values 1.01 | locus YOR144C, strain elg1, hits give low values 1.04 | locus YOR184W, strain ser1, hits give low values 0.957 | locus YOR231W, strain MKK1, hits give low values 0.993 | locus YOR265W, strain rbl2, hits give low values 1.01 | locus YOR270C, strain vph1, hits give low values 1.04 | locus YOR290C, strain snf2, hits give low values 1.02 | locus YOR316C, strain cot1, hits give low values 1.02 | locus YPL051W, strain arl3, hits give low values 1 | locus YPL078C, strain atp4, hits give low values 1.01 | locus YPL106C, strain sse1, hits give low values 0.996 | locus YPL240C, strain hsp82, hits give low values 0.995 | locus YPL241C, strain CIN2, hits give low values 1.04 | locus YPL256C, strain CLN2, hits give low values 0.963 | locus YPR119W, strain clb2, hits give low values 1.02 | locus YPR141C, strain kar3, hits give low values 1.03 | locus YPR163C, strain tif3, hits give low values 0.992 | locus YPR167C, strain met16, hits give low values 1.02 | strain wtn01, hits give low values 1.01
